# Active and inactive are the calls of the source. Rule for the calls: active = hit-call score of the fitted dose curve at least 0.9, where 1 is the maximum; inactive = score below 0.9.
# Assay: CCTE_Deisenroth_5AR_NBTE_acceptor: CCTE's 5alpha-reductase NanoBRET Target Engagement Assay - Autofluorescence Screen, Deisenroth Lab (AID 2284321);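 note: compound fluorescence in the acceptor channel under 460 nm excitation flags autofluorescence artifacts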
# Details: actives raise or lower the signal
# Protocol: CCTE_Deisenroth_5AR NBTE (5alpha-reductase NanoBRET Target Engagement Assay) is a cell-based, single-readout assay that uses HEK293T, a human kidney cell line, with measurements taken at 5 hours after chemical dosing in a 384 well plate. This assay includes a primary and secondary screen as well as an autofluorscence screen.CCTE_Deisenroth_5AR NBTE_acceptor is one of four assay components measured from the CCTE_Deisenroth_5AR NBTE assay. It is designed to make measurements of resonant fluorescence generated by bioluminescent energy transfer to a target fluorophore, as detected by fluorescence intensity emission signals using spectrometry technology.Data from the assay component CCTE_Deisenroth_5AR NBTE_acceptor was analyzed into 1 assay endpoint. This assay endpoint, CCTE_Deisenroth_5AR NBTE_acceptor, was analyzed with bidirectional fitting relative to DMSO as the negative control and baseline of activity. Using a type of inducible reporter, gain or loss-of-signal activity can be used to understand changes in the acceptor fluorescence as related to 5alpha-reductase catalytic function. Furthermore, this assay endpoint can be referred to as a secondary readout, because this assay has produced multiple assay endpoints where this one serves an artifact detection function.
# Chemicals from the blinded ToxCast library were diluted 1000-fold in DMSO to an assumed nominal concentration of 100 uM. Samples were scanned in three independent runs (n=3) on a multi-mode plate reader at a fixed excitation wavelength of 460 nm with emission filter set at […]. For reference, tracer was included at DMSO-solubilized concentrations of 100 uM (the top tested concentration for each test chemical) and 600 nM (the final working concentration of the tracer probe).
SMILES,AC50,outcome
O=C(O)Cc1cc(I)c(Oc2ccc(O)c(I)c2)c(I)c1,14.3 µM (active),–
CN1C(=O)CC[C@H]1c1cccnc1,–,inactive
CCCCCCCCOC(=O)c1cc(O)c(O)c(O)c1,61.4 µM (active),–
CCN(CC)C(=O)c1cc(S(=O)(=O)Cc2ccccc2)c(N2CCC(c3ccccc3)CC2)cc1N(CC)CCN(C)C,–,inactive
O=c1c(-c2ccc(O)cc2)coc2cc(O)cc(O)c12,–,inactive
CN1C(=O)N(c2ccccc2Br)Cc2cnc(Nc3ccc4c(c3)OCC(CO)O4)nc21 (centres undefined),–,inactive
COc1cc(C(=O)NC2CCN(C)CC2)ccc1Nc1ncc2c(n1)N(C1CCCC1)CC(F)(F)C(=O)N2C,–,inactive
CN(C[C@@H](CC[N+]12CCC(C3CCCCC3)(CC1)CC2)c1ccc(Cl)c(Cl)c1)C(=O)c1cc(C(F)(F)F)cc(C(F)(F)F)c1,16.1 µM (active),–
CCCCCCCCCCCO,–,inactive
NCc1cccc(C2CCN(C(=O)c3ccc(C#Cc4ccccc4F)o3)CC2)c1,–,inactive
CO[C@H]1/C=C/O[C@@]2(C)Oc3c(C)c(O)c4c(O)c(c(/C=N/N5CCN(C)CC5)c(O)c4c3C2=O)NC(=O)/C(C)=C\C=C\[C@H](C)[C@H](O)[C@@H](C)[C@@H](O)[C@@H](C)[C@H](OC(C)=O)[C@@H]1C,–,inactive
CN(C)c1ccc(C(=C2C=CC(=[N+](C)C)C=C2)c2ccc(N(C)C)cc2)cc1,4.78 µM (active),–
CCN(Cc1cccc(S(=O)(=O)O)c1)c1ccc(C(=C2C=CC(=[N+](CC)Cc3cccc(S(=O)(=O)O)c3)C=C2)c2ccccc2S(=O)(=O)[O-])cc1,21.7 µM (active),–
O=c1[nH]sc2ccccc12,82.8 µM (active),–

# — PubChem BioAssay (EPA / NIEHS)
